T cruzi growth-1: T. cruzi intracellular proliferation inhibitors, primary screen, cell-based, beta-gal Tulahuen parasites, NIH3T3 host, luminescence; T. cruzi beta-gal in NIH3T3, GalScreen luminescence, 90 h; 77,000 compounds, 5.9% hits; AID 624255, 2012; inhibition, % at 8.34 µM;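 active = mean inhibition above about 93%, with at least 55% of replicates each passing it, limit read from the data, passing the limit was not always enough; inconclusive = only one of those two conditions holds; inactive = neither condition holds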
Pf Dd2 growth: P. falciparum Dd2 growth inhibitors, primary screen, SYBR Green fluorescence, single dose replicates | 94,000 compounds, 2.3% hits | 72 h; active compounds read low | activity change, % at 10 µM; in the data active = activity change below about -80%; inconclusive = no clear call, values can overlap the other calls
C diff growth: C. difficile growth inhibitors, primary screen, HTS; 86,000 compounds, 0.25% hits; growth activity, negative = inhibition, % at 16 µg/mL (by protocol); AID 1259249, 2017; Clostridium difficile clinical isolate growth, OD600, 24 h; active compounds read low;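 active = mean growth activity at or below -80% and every replicate also at or below -80%; inconclusive = mean at or below -80% but some replicate above -80%; inactive = mean growth activity above -80%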;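 also: 0% = DMSO wells and -100% = levofloxacin 16 µg/mL wells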
T cruzi growth-2: T. cruzi intracellular proliferation inhibitors, confirmation, cell-based, NIH3T3 host, beta-gal parasite, luminescence, cherry-pick. shares compounds with T cruzi growth-1. T. cruzi beta-gal in NIH3T3, GalScreen luminescence, 90 h. inhibition, % at 8.35 µM. 5,600 compounds, 72% hits. AID 651739, 2012;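 active = mean replicate inhibition above about 95% and at least 55% of replicates individually reaching it, limit read from the data; inconclusive = only one of the two criteria is met; inactive = neither criterion is met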
T cruzi growth-3: inhibitors of intracellular T. cruzi replication, confirmation, NIH3T3 host cells, beta-gal parasites, cherry-pick, set 2 | 5,600 compounds, 21% hits | T. cruzi beta-gal in NIH3T3, GalScreen luminescence, 90 h | inhibition, % at 2.09 µM | AID 651740, 2012 | shares compounds with T cruzi growth-1;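 active = mean inhibition above about 95%, with at least 55% of replicates also reaching it, limit read from the data; inconclusive = meets just one of the two conditions; inactive = meets neither condition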;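 also: plate controls were neutral control median for no effect and positive control median for full effect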
3T3 cytotox: cytotoxicity in mouse NIH/3T3 fibroblasts, confirmation, cytotoxicity control for T. cruzi proliferation inhibitor project, cell-based, cherry-pick, single point. NIH/3T3 viability, CellTiter-Glo ATP luminescence, 90 h. AID 651742, 2012. cytotoxicity (signal decrease), % at 8.35 µM. shares compounds with T cruzi growth-1. 5,600 compounds, 14% hits;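 active = mean signal decrease across replicates above about 35% based on untreated-well scatter, with enough replicates individually passing, limit read from the data; inconclusive = no rule stated though some were filed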;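 also: 0% = median of neutral control wells and 100% = median of positive control wells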
NIH3T3 tox 2: NIH/3T3 fibroblast cytotoxicity, confirmation, cytotoxicity control, cell-based, cherry-pick, single point, set 2 | shares compounds with T cruzi growth-1 | NIH/3T3 viability, CellTiter-Glo ATP luminescence, 90 h | inhibition, % at 24.9 µM | 5,600 compounds, 56% hits | AID 651744, 2012;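 active = mean loss of cell viability signal at or above a set limit, and enough replicates individually reaching it; inconclusive = meets only the mean limit or only the replicate share; inactive = meets neither condition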;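 also: 0% = median of neutral control wells and 100% = median of positive control wells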
The depositor's hits bear a star; ? = inconclusive; · = not tested or not shown. Hits are enriched below; roughly 6.7% of the tested compounds scored in any of these assays.

SMILES	T cruzi growth-1	Pf Dd2 growth	C diff growth	T cruzi growth-2	T cruzi growth-3	3T3 cytotox	NIH3T3 tox 2
C[C@@H](NC(=O)C[C@H]1CC[C@H]2[C@@H](COC[C@H](O)CN2Cc2ccc(C(F)(F)F)cc2)O1)c1ccccc1	73.0	4.2	1.6	·	·	·	·
C[C@@H]1CN([C@H](C)CO)C(=O)c2cc(NS(=O)(=O)c3cccs3)ccc2O[C@@H](C)CCCCO[C@H]1CN(C)Cc1ccc(Cl)c(Cl)c1	124.9*	-42.8	-9.1	82.6	114.9*	61.1*	106.1*
COc1ccc2c3c([nH]c2c1)[C@H](CO)N(C(=O)Nc1ccc(F)cc1)CC31CCN(CC2CC2)CC1	·	-67.5	8.3	·	·	·	·
O=C(C[C@@H]1CC[C@H]2[C@@H](COC[C@H](O)CN2Cc2ccc(F)cc2)O1)NCc1ccncn1	38.2	19.0	4.0	·	·	·	·
CC(C)NC(=O)Nc1ccc2c(c1)C(=O)N([C@H](C)CO)C[C@H](C)[C@H](CN(C)C(=O)c1ccncc1)OCCCC[C@H](C)O2	46.7	29.5	4.7	·	·	·	·
Cc1noc(C)c1S(=O)(=O)Nc1ccc2c(c1)C(=O)N([C@@H](C)CO)C[C@H](C)[C@H](CN(C)S(=O)(=O)c1ccc(F)cc1)OCCCC[C@H](C)O2	·	-68.5	-10.5	·	·	·	·
COc1ccc(NC(=O)N(C)C[C@@H]2OCCCC[C@@H](C)Oc3ccc(NC(=O)Nc4ccc(C(F)(F)F)cc4)cc3C(=O)N([C@@H](C)CO)C[C@@H]2C)cc1	·	-78.9	-8.0	·	·	·	·
COc1ccc(S(=O)(=O)N(C)C[C@H]2Oc3cc(C#CC4CCCCC4)ccc3S(=O)(=O)N([C@@H](C)CO)C[C@@H]2C)cc1	56.8	-49.8	·	·	·	·	·
C[C@H]1CN([C@@H](C)CO)S(=O)(=O)c2ccc(C#Cc3ccc(F)cc3)cc2O[C@@H]1CN(C)S(=O)(=O)c1ccc(F)cc1	?	-49.7	-1.5	95.5*	112.7*	33.1	68.1*
C[C@H]1CN([C@@H](C)CO)C(=O)Cc2cc(NC(=O)Nc3cccc4ccccc34)ccc2O[C@H]1CN(C)Cc1ccc(-c2ccccc2)cc1	86.9	-74.7	8.9	·	·	·	·
OC[C@H]1[C@H](c2ccc(Br)cc2)[C@@H]2CN(Cc3cncnc3)CCCCN12	109.7*	23.9	4.5	96.9*	74.8	-17.1	1.7
COc1ccc(S(=O)(=O)N(C)C[C@@H]2OCCCC[C@@H](C)Oc3ccc(NS(=O)(=O)c4ccccc4)cc3C(=O)N([C@H](C)CO)C[C@H]2C)cc1	105.7*	·	-13.6	108.9*	54.5	6.8	4.5
C[C@H]1CN([C@@H](C)CO)C(=O)c2c(c3ccccc3n2C)-c2ccccc2CO[C@H]1CN(C)S(=O)(=O)c1cccs1	67.8	-39.1	-5.2	·	·	·	·
COCC(=O)N1CCCCN2[C@@H](CO)[C@@H](c3ccc(-c4ccc(C)cc4)cc3)[C@@H]2C1	106.7*	26.2	-10.8	74.7	75.2	-10.7	26.2*
C[C@H](CO)N1C[C@H](C)[C@H](CN(C)S(=O)(=O)c2ccc(F)cc2)Oc2ccc(NC(=O)Cn3cnnn3)cc2CC1=O	-12.6	2.7	-8.4	·	·	·	·
N#C[C@H]1[C@@H](c2ccc(C#Cc3cccc(F)c3)cc2)[C@H](CO)N1C(=O)C1CCC1	100.0*	-44.4	-15.5	95.6*	104.7*	19.7	103.1*
Cc1ccc(S(=O)(=O)Nc2ccc3c(c2)C(=O)N([C@@H](C)CO)C[C@@H](C)[C@H](CN(C)Cc2ccc(-c4ccccc4)cc2)O3)cc1	89.5	-3.4	28.4	·	·	·	·
C[C@H]1CCCCO[C@H](CN(C)S(=O)(=O)c2ccc(Cl)cc2)[C@@H](C)CN([C@@H](C)CO)C(=O)c2cc(NC(=O)Cc3ccccc3)ccc2O1	112.0*	-81.3*	8.3	103.3*	84.3	1.0	-2.8
C[C@@H]1CN([C@H](C)CO)C(=O)c2cccc(NS(=O)(=O)c3cccs3)c2O[C@H]1CN(C)Cc1ccc(Cl)c(Cl)c1	46.0	-3.3	3.7	·	·	·	·
CNC[C@@H]1Oc2c(NC(=O)C3CCCCC3)cccc2C(=O)N([C@H](C)CO)C[C@@H]1C	-0.3	48.7	12.3	·	·	·	·
Cc1ccc(S(=O)(=O)N2CC[C@H]3[C@@H](CO)N(C)c4ccc(-c5ccccc5F)cc4[C@H]32)cc1	92.2	17.2	45.7	·	·	·	·
COCC(=O)N(C)C[C@@H]1Oc2ncc(C#Cc3ccc(OC)cc3)cc2C(=O)N([C@H](C)CO)C[C@@H]1C	-40.8	13.0	1.0	·	·	·	·
COc1ccc(NC(=O)N2CCCCN3[C@@H](CO)[C@@H](c4ccc(C5=CCCC5)cc4)[C@@H]3C2)cc1	94.3	-45.8	14.4	·	·	·	·
O=C(N[C@H]1CC[C@@H](CCn2cc(-c3ccccc3)nn2)O[C@@H]1CO)c1cnccn1	12.9	-29.9	-3.3	·	·	·	·
C[C@H]1CN([C@@H](C)CO)S(=O)(=O)c2ccc(/C=C/c3ccccc3)cc2O[C@H]1CN(C)CC1CC1	103.2*	-83.5*	19.1	106.1*	73.9	32.9	104.5*
SMILES	T cruzi growth-1	Pf Dd2 growth	C diff growth	T cruzi growth-2	T cruzi growth-3	3T3 cytotox	NIH3T3 tox 2
C[C@@H]1CCCCO[C@H](CN(C)Cc2ccncc2)[C@H](C)CN([C@@H](C)CO)C(=O)c2cc(NC(=O)C3CCCCC3)ccc2O1	89.6	-9.6	-4.8	·	·	·	·
C[C@H](NC(=O)C[C@@H]1CC[C@@H]2[C@H](COC[C@H](O)CN2Cc2ccc(C(F)(F)F)cc2)O1)c1ccccc1	168.4*	-25.5	24.1	78.6	5.6	-2.6	22.9
CO[C@H]1CC[C@@H]2CCOc3ccc(C#N)cc3C(=O)N(C)C[C@H](OC)[C@@H](C)C(=O)N(C)C[C@@H]1O2	2.0	·	4.4	·	·	·	·
CCCN1C[C@@H](C)[C@H](OC)CN(C)C(=O)c2cc(NC(=O)Nc3c(C)noc3C)ccc2OC[C@H]1C	-51.9	-29.1	·	·	·	·	·
CO[C@H]1CN(C)C(=O)c2ccc(NS(=O)(=O)c3cccc(Cl)c3)cc2OC[C@@H](C)NC[C@@H]1C	97.5*	19.7	·	80.1	12.7	0.4	-14.8
COc1ccccc1-c1ccc2c(c1)[C@H]1[C@H](CCN1C(=O)C1CC1)[C@H](CO)N2	87.8	-3.2	-1.4	·	·	·	·

Bioassay records (PubChem BioAssay)
